According to the supplement of paper PMC7366291:
Structures can show the parent of a compound that is named as a salt. ± gives the standard deviation or the standard deviation of the averaged measurements.

Columns and labels:
Conditions in all cases: 25 µM; exposure: 24-48 hpf
[1] = test system: Danio rerio Tg(wt1b:EGFP) embryo, pronephros; test: glomerular separation, fold change vs DMSO control; higher = glomeruli further apart (abnormal)
Procedure, shortened: (§1)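 Dechorionated Tg(wt1b:EGFP) zebrafish embryos were exposed to 25 μM compound in 0.5% DMSO, HEPES-buffered E3 with 0.003% PTU, from 24 to 48 hpf at 28.5°C. Pronephroi were imaged dorsally in agarose-filled 96-well plates (470 nm, 10 z-slices). On maximum projections, 16 reference points were set manually in Fiji and a macro computed distances and angles. Values more than 2 SD from the feature mean were excluded. Each feature is a fold change relative to the mean of same-day DMSO controls.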

[2] = test system: Danio rerio Tg(wt1b:EGFP) embryo, pronephros; test: glomerular width (mean of left and right), fold change vs DMSO control; higher = wider glomerulus
Procedure, shortened: as §1

[3] = test system: Danio rerio Tg(wt1b:EGFP) embryo, pronephros; test: fraction of imaged embryos annotated as normal kidney; higher = less nephrotoxic; extreme values may be limits of the assay
Procedure, shortened: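 Tricaine-anaesthetised Tg(wt1b:EGFP) zebrafish larvae were oriented dorsally in agarose-filled 96-well plates, and their pronephroi were recorded by widefield fluorescence at 470 nm in 10 z-slices. Before this, the dechorionated embryos had been exposed in 12-well plates to 25 μM compound in 0.5% DMSO and 5 mM HEPES-buffered E3 with 0.003% PTU, from 24 to 48 hpf at 28.5°C. Maximum projections were annotated manually for each embryo, and the read-out is the fraction per treatment classed as normal kidney.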

[4] = test system: Danio rerio Tg(wt1b:EGFP) embryo, pronephros; test: pronephric angle neck segment to proximal convoluted tubule (mean of left and right), fold change vs DMSO control; higher = larger pronephric angle
Procedure, shortened: as §1

O=C(O)c1cn(C2CC2)c2cc(N3CCNCC3)c(F)cc2c1=O [Ciprofloxacin hydrochloride monohydrate]
glomerular separation [1]: 0.914 ± 0.36 | glomerular width [2]: 0.94012 ± 0.00024 | fraction of imaged embryos annotated as normal kidney [3]: 0.833 | pronephric angle neck segment [4]: 0.988 ± 0.023

CC(C)(C)C(=O)OCOC(=O)[C@@H]1N2C(=O)[C@@H](NC(=O)[C@H](N)c3ccccc3)[C@H]2SC1(C)C [Pivampicillin]
glomerular separation [1]: 1.14 ± 0.47 | glomerular width [2]: 1 ± 0.011 | fraction of imaged embryos annotated as normal kidney [3]: 1 | pronephric angle neck segment [4]: 0.9619 ± 0.0073

CN(C)CCCN1c2ccccc2Sc2ccc(Cl)cc21 [Chlorpromazine hydrochloride]
glomerular separation [1]: 0.83 ± 0.37 | glomerular width [2]: 1.01 ± 0.1 | fraction of imaged embryos annotated as normal kidney [3]: 0.833 | pronephric angle neck segment [4]: 0.974 ± 0.024

Clc1ccc(CSC(Cn2ccnc2)c2ccc(Cl)cc2Cl)cc1 (configuration not stated) [Sulconazole nitrate]
glomerular separation [1]: 2.88 ± 1.5 | glomerular width [2]: 0.798 ± 0.035 | fraction of imaged embryos annotated as normal kidney [3]: 0.25 | pronephric angle neck segment [4]: 1.38 ± 0.15

CC(N)CCCC(C)(C)O (configuration not stated) [Heptaminol hydrochloride]
glomerular separation [1]: 1.19 ± 0.48 | glomerular width [2]: 1 ± 0.044 | fraction of imaged embryos annotated as normal kidney [3]: 0.75 | pronephric angle neck segment [4]: 0.971 ± 0.023

CCN(Cc1ccncc1)C(=O)C(CO)c1ccccc1 (configuration not stated) [Tropicamide]
glomerular separation [1]: 0.966 ± 0.68 | glomerular width [2]: 1.08 ± 0.027 | fraction of imaged embryos annotated as normal kidney [3]: 0.75 | pronephric angle neck segment [4]: 0.987 ± 0.052

Cc1c(NC(C)C)c(=O)n(-c2ccccc2)n1C [Isopyrin hydrochloride]
glomerular separation [1]: 1.1 ± 0.6 | glomerular width [2]: 1.04 ± 0.016 | fraction of imaged embryos annotated as normal kidney [3]: 0.917 | pronephric angle neck segment [4]: 0.974 ± 0.022

C#Cc1cccc(Nc2ncnc3cc(OCCOC)c(OCCOC)cc23)c1 [Erlotinib]
glomerular separation [1]: 0.768 ± 0.23 | glomerular width [2]: 1.05 ± 0.03 | fraction of imaged embryos annotated as normal kidney [3]: 0.833 | pronephric angle neck segment [4]: 0.994 ± 0.031

OCC(O)CN1CCN(c2ccccc2)CC1 (racemic) [Dropropizine (R,S)]
glomerular separation [1]: 0.917 ± 0.28 | glomerular width [2]: 1.002 ± 0.0079 | fraction of imaged embryos annotated as normal kidney [3]: 0.75 | pronephric angle neck segment [4]: 1.03 ± 0.038

CNNCc1ccc(C(=O)NC(C)C)cc1 [Procarbazine hydrochloride]
glomerular separation [1]: 1.02 ± 0.24 | glomerular width [2]: 0.973 ± 0.017 | fraction of imaged embryos annotated as normal kidney [3]: 1 | pronephric angle neck segment [4]: 1.084 ± 0.0049

CC(C(=O)O)c1ccc(-c2ccccc2)c(F)c1 (configuration not stated) [Flurbiprofen]
glomerular separation [1]: 5.61 ± 1.3 | glomerular width [2]: 0.48 ± 0.02 | fraction of imaged embryos annotated as normal kidney [3]: 0 | pronephric angle neck segment [4]: 1.96 ± 0.059

NCCNCCNCCNCCN [Tetraethylenepentamine pentahydrochloride]
glomerular separation [1]: 0.956 ± 0.33 | glomerular width [2]: 1.08 ± 0.041 | fraction of imaged embryos annotated as normal kidney [3]: 0.75 | pronephric angle neck segment [4]: 1.02 ± 0.049

OC(CCN1CCCCC1)(c1ccccc1)c1ccccc1 [Pridinol methanesulfonate salt]
glomerular separation [1]: 0.797 ± 0.22 | glomerular width [2]: 1.02 ± 0.06 | fraction of imaged embryos annotated as normal kidney [3]: 1 | pronephric angle neck segment [4]: 0.986 ± 0.089

Cc1ccc(C(=O)c2ccc(CC(=O)O)n2C)cc1 [Tolmetin sodium salt dihydrate]
glomerular separation [1]: 1.55 ± 0.69 | glomerular width [2]: 1.006 ± 0.0038 | fraction of imaged embryos annotated as normal kidney [3]: 0.333 | pronephric angle neck segment [4]: 1 ± 0.075

C=CCc1ccccc1OCC(O)CNC(C)C (configuration not stated) [Alprenolol hydrochloride]
glomerular separation [1]: 0.823 ± 0.28 | glomerular width [2]: 1 ± 0.074 | fraction of imaged embryos annotated as normal kidney [3]: 0.833 | pronephric angle neck segment [4]: 1.07 ± 0.015

C#C[C@]1(O)CC[C@H]2[C@@H]3CCC4=CC(=O)CC[C@@H]4[C@H]3CC[C@@]21C [Norethindrone]
glomerular separation [1]: 0.967 ± 0.35 | glomerular width [2]: 0.934 ± 0.068 | fraction of imaged embryos annotated as normal kidney [3]: 0.909 | pronephric angle neck segment [4]: 1 ± 0.022

Nc1nc(=S)c2ncn([C@@H]3O[C@H](CO)[C@@H](O)[C@H]3O)c2[nH]1 [Thioguanosine]
glomerular separation [1]: 1.01 ± 0.38 | glomerular width [2]: 1.02 ± 0.012 | fraction of imaged embryos annotated as normal kidney [3]: 0.917 | pronephric angle neck segment [4]: 1.03 ± 0.036

Cc1c(C)c2c(c(C)c1O)CCC(C)(C(=O)O)O2 (configuration not stated) [Trolox]
glomerular separation [1]: 0.733 ± 0.23 | glomerular width [2]: 0.963 ± 0.058 | fraction of imaged embryos annotated as normal kidney [3]: 0.833 | pronephric angle neck segment [4]: 1 ± 0.014

Cc1noc(NS(=O)(=O)c2ccc(N)cc2)c1C [Sulfisoxazole]
glomerular separation [1]: 0.975 ± 0.37 | glomerular width [2]: 1.04 ± 0.058 | fraction of imaged embryos annotated as normal kidney [3]: 0.75 | pronephric angle neck segment [4]: 0.97 ± 0.044

CN1CCN(CCCN2c3ccccc3Sc3ccc(S(=O)(=O)N(C)C)cc32)CC1 [Thioproperazine dimesylate]
glomerular separation [1]: 0.945 ± 0.3 | glomerular width [2]: 0.988 ± 0.028 | fraction of imaged embryos annotated as normal kidney [3]: 0.917 | pronephric angle neck segment [4]: 0.945 ± 0.046

COC(=O)C1=C(C)NC(C)=C(C(=O)OC2CCCN(Cc3ccccc3)C2)C1c1cccc([N+](=O)[O-])c1 (configuration not stated) [Benidipine hydrochloride]
glomerular separation [1]: 4.55 ± 0.53 | glomerular width [2]: 0.7 ± 0.061 | fraction of imaged embryos annotated as normal kidney [3]: 0 | pronephric angle neck segment [4]: 0.99 ± 0.056

Clc1ccc(COC(Cn2ccnc2)c2ccc(Cl)cc2Cl)c(Cl)c1 (configuration not stated) [Miconazole]
glomerular separation [1]: 3.42 ± 1.6 | glomerular width [2]: 0.865 ± 0.069 | fraction of imaged embryos annotated as normal kidney [3]: 0.0909 | pronephric angle neck segment [4]: 1.481 ± 0.012

CC(C)(C)NCC(O)c1cc(O)cc(O)c1 (configuration not stated) [Terbutaline hemisulfate]
glomerular separation [1]: 1.1 ± 0.36 | glomerular width [2]: 1 ± 0.029 | fraction of imaged embryos annotated as normal kidney [3]: 0.75 | pronephric angle neck segment [4]: 1.01 ± 0.039

Nc1c2c(nc3ccccc13)CCCC2 [Tacrine hydrochloride]
glomerular separation [1]: 1.09 ± 0.33 | glomerular width [2]: 1.01 ± 0.029 | fraction of imaged embryos annotated as normal kidney [3]: 0.833 | pronephric angle neck segment [4]: 1.03 ± 0.042

CNC1(C)C2CCC(C2)C1(C)C (configuration not stated) [Mecamylamine hydrochloride]
glomerular separation [1]: 1.09 ± 0.32 | glomerular width [2]: 0.973 ± 0.089 | fraction of imaged embryos annotated as normal kidney [3]: 0.833 | pronephric angle neck segment [4]: 1.07 ± 0.074

O=C(N/N=C/c1ccc([N+](=O)[O-])o1)c1ccc(O)cc1 [Nifuroxazide]
glomerular separation [1]: 0.916 ± 0.47 | glomerular width [2]: 1.02 ± 0.041 | fraction of imaged embryos annotated as normal kidney [3]: 0.833 | pronephric angle neck segment [4]: 0.964 ± 0.028

CCOc1ccc2c(c1)C(C)=CC(C)(C)N2 [Ethoxyquin]
glomerular separation [1]: 0.864 ± 0.31 | glomerular width [2]: 1.04 ± 0.039 | fraction of imaged embryos annotated as normal kidney [3]: 0.75 | pronephric angle neck segment [4]: 0.975 ± 0.044

CC(C(=O)O)c1ccc(C(=O)c2cccs2)cc1 (configuration not stated) [Suprofen]
glomerular separation [1]: 1.78 ± 0.63 | glomerular width [2]: 1.02 ± 0.14 | fraction of imaged embryos annotated as normal kidney [3]: 0.75 | pronephric angle neck segment [4]: 1.03 ± 0.081
